One assay in a line: qHTS profiling of the MIPE4 collection as inhibitors of Plasmodium falciparum (HB3) proliferation (AID 743347).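 Further: plate controls were DMSO vehicle wells for no effect and artemisinin wells for full effect.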 To be noted: P. falciparum HB3 in erythrocytes, SYBR Green DNA, 72 h; at 9.64 µM (top of the series). The source says:
Plasmodium falciparum is a virulent malarial parasite that kills 1-2 million people worldwide each year. Transmitted by mosquitoes, the sporozoite form of the parasite enters the blood stream to infect hepatocytes, where they become merozoites that infect red blood cells (erythrocytes). Within erythrocytes, merozoites begin a […] cycle of growth and division, after which the parasite is released to infect new red blood cells. Gametocytes, which form within erythrocytes as well, circulate in the bloodstream and are ingested by the mosquito, thereby completing the life cycle. To profile malarial isolates for differential chemical responses and to identify inhibitors of malarial growth, an assay that measures P. falciparum growth and replication within erythrocytes was employed. This assay uses a DNA binding fluorescent dye (SYBR Green) to detect parasite DNA following cell lysis. Because mature erythrocytes lack DNA, only Plasmodium-derived DNA is detected.
The SYBR Green viability assay was adapted from a method described previously (Plouffe et al., 2008). For screening 3 ul culture medium was dispensed into 1536 well black clear bottom plates (Aurora Biotechnologies) using a Multidrop Combi (Thermo Fisher Scientific Inc.), 23 nL compounds in DMSO were added by a pin tool (Kalypsys), and 5 ul of erythrocytes infected with P. falciparum (0.3% parasitemia, 2.5% hematocrit final concentration) were added. The plates were incubated at 37 C in a humidified incubator in 5% CO2 for 72 h, and 2 ul lysis buffer (20 mM Tris HCl, 10 mM EDTA, 0.16% saponin, 1.6% triton X, 10X SYBR Green I supplied as 10,000X […] by Invitrogen) was added to each well. The plates were mixed for 25 sec with gentle shaking and incubated overnight at room temperature in the dark. The following morning, fluorescence intensity at 485(14) nm excitation and 535(25) nm emission wavelengths was measured on an EnVision (Perkin Elmer) plate reader. Plate reads were normalized relative to the control inhibitor (0.29 uM artemisinin) and vehicle (DMSO) wells present on each plate and then corrected by an algorithm using vehicle-only control plates at the beginning and end of the compound plate stack.
On to `CCCCN(CCCC)CCC(O)c1cc2c(Cl)cc(Cl)cc2c2cc(C(F)(F)F)ccc12` (stereo not given), for which the growth, % of control is 5.69%.

The assay is the same for the next values; noted with them: P. falciparum HB3 in erythrocytes, SYBR Green DNA, 72 h; at 28.5 µM (top of the series).
Consider `CCCCN(CCCC)CCC(O)c1cc2c(Cl)cc(Cl)cc2c2cc(C(F)(F)F)ccc12` (stereo not given), for which the growth, % of control worked out at 7.8%.

Staying with this assay, now noted: P. falciparum HB3 in erythrocytes, SYBR Green DNA, 72 h; at 28.5 µM (top of the series) unless noted.
For `Oc1ccc(-c2nc(-c3ccc(F)cc3)c(-c3ccncc3)[nH]2)cc1`, the growth, % of control is 24.5%.

The compound `Cc1ccc(C)c(OCCCC(C)(C)C(=O)O)c1` returned a growth, % of control of 3.44%.

Compound `O=C(NCCO[N+](=O)[O-])c1cccnc1` came in with a growth, % of control of 108%.

The compound `CN(C)[C@@H](CCOc1cccc2ccccc12)c1ccccc1` had a growth, % of control of 15.2%.

In the case of `Cc1ccc(S(=O)(=O)NC(=O)NN2CC3CCCC3C2)cc1` (stereo not given), the growth, % of control amounted to 7.17%.

`Cc1cc2cc3c(C)cc(=O)oc3c(C)c2o1` came in with a growth, % of control of 76.7%.

As for `Cc1ccc(NC(=O)c2ccc(CN3CCN(C)CC3)cc2)cc1Nc1nccc(-c2cccnc2)n1`, the growth, % of control was 4.5%.

As for `NS(=O)(=O)c1cc(C(=O)O)c(NCc2ccco2)cc1Cl`, the growth, % of control worked out at 84.6%.

For `CN(C)C(=O)COC(=O)Cc1ccc(OC(=O)c2ccc(N=C(N)N)cc2)cc1`, the growth, % of control came to 101%.

For the compound `COC(=O)N[C@H](C(=O)N[C@@H](Cc1ccccc1)[C@@H](O)CN(Cc1ccc(-c2ccccn2)cc1)NC(=O)[C@@H](NC(=O)OC)C(C)(C)C)C(C)(C)C`, the growth, % of control was 9.81%.

As to `CNC[C@H](O)c1ccc(O)c(O)c1`, the growth, % of control came to 78% [at 57.5 µM].

For `NC(=NCc1ccccc1)NC(=O)c1nc(Cl)c(N)nc1N`, the growth, % of control worked out at 98.4%.

With `C[C@]12CCC(=O)C=C1CC[C@@H]1[C@H]2[C@@H](O)C[C@@]2(C)[C@H]1CC[C@]2(O)C(=O)CO`, the growth, % of control was determined as 63%.

On to `C[C@H](Cc1ccc(O)c(O)c1)[C@@H](C)Cc1ccc(O)c(O)c1`, for which the growth, % of control was 20.7%.

Take `CCN(CCO)CCCC(C)Nc1ccnc2cc(Cl)ccc12` (stereo not given): the growth, % of control stood at 49.8%.

Compound `CS(=O)(=O)OCCCCOS(C)(=O)=O` registered a growth, % of control of 106%.

On to `Cc1ccc(C(=O)c2cc(O)c(O)c([N+](=O)[O-])c2)cc1`, for which the growth, % of control was found to be 92.8%.

On to `O=c1ccc2ccc(O)c(O)c2o1`, for which the growth, % of control was 162%.

`CCN(CC)CCOc1ccc(Cc2ccccc2)cc1` showed a growth, % of control of 84.7%.

In turn, `COC1=C(OC)C(=O)C(CCCCCCCCCCO)=C(C)C1=O` yielded a growth, % of control of 73.4%.

Compound `CC(C)[N+]1(C)[C@@H]2CC[C@H]1CC(OC(=O)C(CO)c1ccccc1)C2` (stereo not given in full) came in with a growth, % of control of 75%.

Consider `CCC[C@@H]1C[C@@H](C(=O)N[C@@H]([C@H]2O[C@H](SC)[C@H](O)[C@@H](O)[C@H]2O)[C@@H](C)O)N(C)C1`, for which the growth, % of control is 66.3%.

`CCCCC(CC)COC(=O)C(C#N)=C(c1ccccc1)c1ccccc1` (stereo not given) registered a growth, % of control of 7.29%.

`OC(CN1CCN(c2cccc(Cl)c2)CC1)C(c1ccccc1)c1ccccc1` (stereo not given) had a growth, % of control of 47%.

Take `CN(C)CCCC1(c2ccc(F)cc2)OCc2cc(C#N)ccc21` (stereo not given): the growth, % of control is 93%.

With `Cc1c(C(=O)NN2CCCCC2)nn(-c2ccc(Cl)cc2Cl)c1-c1ccc(Cl)cc1`, the growth, % of control came out at 8.97%.

In turn, `COc1cc2c(cc1OC)C1CC(=O)C(CC(C)C)CN1CC2` (stereo not given) had a growth, % of control of 67.9%.

In turn, `CN(c1nccc(=O)[nH]1)C1CCN(c2nc3ccccc3n2Cc2ccc(F)cc2)CC1` returned a growth, % of control of 17.5%.

Compound `Nc1ccn([C@@H]2O[C@H](CO)[C@@H](O)C2O)c(=O)n1` (stereo not given in full) had a growth, % of control of 107%.

With `CCOC(=O)c1c(C)n(C)c2ccc(O)cc12`, the growth, % of control was 66.7%.

`N=C(N)c1ccc2cc(OC(=O)c3ccc(N=C(N)N)cc3)ccc2c1` gave a growth, % of control of 12.8%.

`NNc1nncc2ccccc12`: the growth, % of control is 95.2%.

As to `Cc1nccn1CC1CCc2c(c3ccccc3n2C)C1=O` (stereo not given), the growth, % of control was 54.5%.

Consider `Nc1nc(N)c(N=O)c(OCC2CCCCC2)n1`, for which the growth, % of control is 36.5%.

Compound `S=c1nc[nH]c2nc[nH]c12` gave a growth, % of control of 55.2%.

`O=c1cc(N2CCOCC2)oc2c(-c3ccccc3)cccc12` registered a growth, % of control of 36.7%.

Consider `O=C(OC1C[C@H]2CC[C@@H](C1)[N+]21CCCC1)C(O)(c1ccccc1)c1ccccc1` (stereo not given in full), for which the growth, % of control stood at 17.4%.

The compound `CCOc1cc(CC(=O)N[C@@H](CC(C)C)c2ccccc2N2CCCCC2)ccc1C(=O)O` registered a growth, % of control of 75.6%.

The values above are taken from PubChem BioAssay (NCATS).
